In PubChem BioAssay AID778 (Sanford-Burnham Center for Chemical Genomics, 2007):
Among all 96,000 compounds or so, about 20,000 (21%) were called active. Not all results are given here. A number with no mark means an inactive call.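 The calls were made as follows: active = CYP2C19 inhibition above a set limit at 5 µM in the primary screen (cut at about 50% in these data); inactive = the rest.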

Each molecule was assayed against Cytochrome P450 2C19 (Homo sapiens) (UniProt P33261) (assay: blockers of cytochrome P450 2C19 activity – biochemical, luminescence, ADME assay, primary screen (AID 778;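 also: plate controls were negative control wells for no effect and 2.5 mM tranylcypromine positive control for full effect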)). Conditions: CYP2C19 Supersomes, luciferin-H EGE luminescence, 30 min; at 5 µM; active compounds read high.
Sequence of Cytochrome P450 2C19 (Homo sapiens) (P33261 whole entry, looked up): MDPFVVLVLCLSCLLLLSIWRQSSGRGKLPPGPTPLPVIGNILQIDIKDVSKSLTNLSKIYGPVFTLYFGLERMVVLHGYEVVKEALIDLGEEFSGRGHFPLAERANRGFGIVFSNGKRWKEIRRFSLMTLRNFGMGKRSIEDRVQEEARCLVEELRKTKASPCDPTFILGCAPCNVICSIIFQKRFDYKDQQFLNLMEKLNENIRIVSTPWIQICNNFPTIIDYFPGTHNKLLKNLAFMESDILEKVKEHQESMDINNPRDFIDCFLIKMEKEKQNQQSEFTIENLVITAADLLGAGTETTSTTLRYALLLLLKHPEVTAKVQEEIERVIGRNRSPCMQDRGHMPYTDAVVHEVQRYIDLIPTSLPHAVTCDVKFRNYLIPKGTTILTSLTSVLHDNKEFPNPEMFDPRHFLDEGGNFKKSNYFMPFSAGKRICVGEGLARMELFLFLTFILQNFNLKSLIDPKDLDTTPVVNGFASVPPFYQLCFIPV

| Structure (SMILES) | inhibition |
| --- | --- |
| Cc1cccn2c(=O)c(/C=C(\C#N)S(=O)(=O)c3ccc(Cl)cc3)c(N3CCC(C(N)=O)CC3)nc12 | 86.2% (active) |
| COc1ccccc1C(=O)Nc1ccc(NC(=O)c2ccco2)c(C)c1 | 45.5% |
| O=C(CCN1C(=O)c2ccncc2C1=O)Nc1ccc2c(c1)OCCO2 | 2.4% |
| CCOC(=O)C1=C(C)NC(C)=C(C(=O)OCC)C1c1ccccn1 | 50.3% (active) |
| CN(C(=O)c1ccccn1)c1nnc(-c2ccccn2)s1 | 1.1% |
| CN1CCc2c(sc3c2c(NCc2ccco2)nc2nnnn23)C1 | 37.8% |
| O=C(CN1CCN(c2ccccn2)CC1)NCc1cccs1 | 34.7% |
| COC(=O)C1=C(Nc2ccc(OC)cc2)C=C(C)C(C(=O)OC)C1c1ccc(C)cc1 (stereo unspecified) | 33.3% |
| COc1ccc(OC)c(NC(=O)Cn2c(=O)oc3ccccc32)c1 | 42.2% |
| CN(CC#CCC(c1ccccc1)c1ccccc1)C(C)(C)C | 46.1% |
| COc1ccc(-c2nc(SCC(=O)N3CCOCC3)n[nH]2)cc1 | 1% |
| CC(C)C[C@H](NC(=O)NCCc1ccc(Cl)cc1)C(=O)O | 2.7% |
| CCCC(=O)Nc1nnc(CC(=O)OCC)s1 | -0.3% |
| CC(C)OC(=O)C(C#N)c1nc2ccccc2nc1N1CCN(Cc2ccc3c(c2)OCO3)CC1 (stereo unspecified) | 2.4% |
| COC(=O)Cc1csc(Nc2c(C)n(C)n(-c3ccccc3)c2=O)n1 | -4.9% |
| CCOc1ccc(OCC)c(NC(=O)CN(C)S(=O)(=O)c2cccc3nsnc23)c1 | 60.4% (active) |
| N=c1c2c(-c3ccccc3)c(-c3ccccc3)oc2ncn1Cc1ccco1 | 19.1% |
| NC(=O)c1ccccc1NC(=O)c1ccccc1F | -8.5% |
| Cc1cccc(C)c1NC(=O)CCCSc1nnc(-c2ccco2)n1-c1ccccc1 | 23.1% |
| COC(=O)c1ccccc1NC(=O)Cn1nc(C(F)(F)F)c2c1CCC2 | 36.4% |
| CCc1ccc(-c2nnn(Cc3nn[nH]n3)n2)cc1 | 14.2% |
| COc1ccc(OC)c(NC(=O)CN2CCN(C(=O)c3ccco3)CC2)c1 | 8.8% |
| COC(=O)Cc1nc2ccccc2[nH]1 | 3% |
| COC(=O)c1ccc(CSc2ccc3nnc(-c4ccccc4)n3n2)o1 | 63.7% (active) |
| O=C(Nc1cc(C(F)(F)F)ccc1Cl)c1cc2nc3c(c(C(F)(F)F)n2n1)CCCC3 | 7.6% |
| CCOC(=O)C1CCN(C(=O)Nc2ccc(Cl)cc2)CC1 | 63.1% (active) |

| Structure (SMILES) | inhibition |
| --- | --- |
| CCCC(=O)N1c2ccc(-c3csc(N)n3)cc2CC1C (stereo unspecified) | 4.4% |
| CC(C)CNC(=O)CC(c1ccccc1)c1c(O)ccc2ccccc12 (stereo unspecified) | 58.9% (active) |
| Cc1noc(C)c1S(=O)(=O)N(CC(=O)NCc1ccc(Cl)cc1)c1ccc2c(c1)OCO2 | 72.8% (active) |
| O=C(COc1ccccc1)NCCc1nc2ccccc2[nH]1 | 65.9% (active) |
| O=C(c1cccs1)N1CCC(c2nc3ccccc3s2)CC1 | 35.6% |
| Cc1ccc(N2C(=O)S/C(=C/c3cn(C)c4ccccc34)C2=O)cc1 | -7.8% |
| COc1cc(OC)c(-n2c(C)cc(C=O)c2C)cc1Cl | 93.2% (active) |
| O=C(C1CCCO1)N1CCC(c2nc3ccccc3[nH]2)CC1 (stereo unspecified) | 20.9% |
| Cc1ccc(C2CC(=O)NC(SCC(=O)OCc3ccccc3)=C2C#N)o1 (stereo unspecified) | 82.5% (active) |
| Cc1ccccc1Nc1nc(N)nc(CN2CCN(c3ccccn3)CC2)n1 | 12.9% |
| Fc1ccc2[nH]c3c(N4CCSCC4)ncnc3c2c1 | 58.5% (active) |
| CC(=O)N1CCN(C(=O)c2cccc(S(=O)(=O)Nc3ccc(C)cc3)c2)CC1 | 11.6% |
| O=C(C1CCN(S(=O)(=O)c2cnc[nH]2)CC1)N1CCN(Cc2ccc3c(c2)OCO3)CC1 | 11.6% |
| CCCCNc1nc2ccccc2nc1NS(=O)(=O)c1cccs1 | 2.4% |
| O=C(Cn1nnc(-c2ccc(CN3CCOCC3)cc2)n1)NC1CCCCC1 | 9% |
| CC(C)NC(=O)NC(=O)COC(=O)c1ccc(NC(=O)CC#N)cc1 | 0.7% |
| Cc1cccc(Cn2c(SCCO)nc3c2c(=O)n(C)c(=O)n3C)c1 | 51.7% (active) |
| CCN1CCc2c(C#N)c(NCc3ccccc3)nc(NCCO)c2C1 | 9% |
| COc1ccccc1N(CC(=O)N1CCCCC1)S(=O)(=O)c1ccccc1 | 25.2% |
| O=C(CNC(=O)Cc1ccccc1)NCC(=O)OCC(=O)c1ccccc1Cl | 1.6% |
| Cc1noc(NS(=O)(=O)c2ccc(N3CC(O)=C(c4ccccc4)C3=N)cc2)c1C | -16.7% |
| COc1ccc2c(CC(=O)Nc3nnc(C4CC4)s3)coc2c1 | 12.6% |
| CC(NC(=O)c1ccco1)C(=O)Nc1nc(-c2ccccn2)cs1 (stereo unspecified) | 6% |
| COc1ccc(-c2nnc(SCC(=O)NC3CCCCC3)o2)cc1OC | 56.3% (active) |
| CCC(=O)NC(NCC1CCCO1)C(Cl)(Cl)Cl (stereo unspecified) | 8.6% |
